HSF-1 act – increases HSF-1 driven luciferase reporter signal; AID 504408; activation, % at 9 µM; NIH3T3-HGL HSF-1 luciferase reporter, MG132, 8 h; 100% = twice DMSO control signal; 300,000 tested, 1.7% active;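 active = mean replicate activation of at least 50% with a set share of replicates each reaching 50%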;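 note: 0% = median of the neutral control wells and 100% = twice that signal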
HSP90 inh – HSP90 refolding inhibition in rabbit reticulocyte lysate; AID 1789; inhibition, % at 5.6 µM; luciferase refolding luminescence, 3 h; 290,000 tested, 0.91% active;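 active = inhibition above the screen-wide mean plus 3 SD, computed separately per campaign, cut at about 16% in these data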;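 note: 0% = DMSO wells and 100% = 60 µM geldanamycin wells; inhibitors lower the luminescence because luciferase stays unfolded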
p-CIP stab down – lowers stability of the mouse p/CIP coactivator protein; AID 1984; decrease of EGFP signal, % at 10 µM; F442A p/CIP-EGFP cells, EGFP fluorescence, 16 h; Q05BA5; 290,000 tested, 0.01% active;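 active = EGFP signal decrease of at least 30% at 10 µM or well 3 SD below plate mean, unless failing retest; inactive = the rest, including hits failing retest or dose response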
Target sequence (Q05BA5 1-1403): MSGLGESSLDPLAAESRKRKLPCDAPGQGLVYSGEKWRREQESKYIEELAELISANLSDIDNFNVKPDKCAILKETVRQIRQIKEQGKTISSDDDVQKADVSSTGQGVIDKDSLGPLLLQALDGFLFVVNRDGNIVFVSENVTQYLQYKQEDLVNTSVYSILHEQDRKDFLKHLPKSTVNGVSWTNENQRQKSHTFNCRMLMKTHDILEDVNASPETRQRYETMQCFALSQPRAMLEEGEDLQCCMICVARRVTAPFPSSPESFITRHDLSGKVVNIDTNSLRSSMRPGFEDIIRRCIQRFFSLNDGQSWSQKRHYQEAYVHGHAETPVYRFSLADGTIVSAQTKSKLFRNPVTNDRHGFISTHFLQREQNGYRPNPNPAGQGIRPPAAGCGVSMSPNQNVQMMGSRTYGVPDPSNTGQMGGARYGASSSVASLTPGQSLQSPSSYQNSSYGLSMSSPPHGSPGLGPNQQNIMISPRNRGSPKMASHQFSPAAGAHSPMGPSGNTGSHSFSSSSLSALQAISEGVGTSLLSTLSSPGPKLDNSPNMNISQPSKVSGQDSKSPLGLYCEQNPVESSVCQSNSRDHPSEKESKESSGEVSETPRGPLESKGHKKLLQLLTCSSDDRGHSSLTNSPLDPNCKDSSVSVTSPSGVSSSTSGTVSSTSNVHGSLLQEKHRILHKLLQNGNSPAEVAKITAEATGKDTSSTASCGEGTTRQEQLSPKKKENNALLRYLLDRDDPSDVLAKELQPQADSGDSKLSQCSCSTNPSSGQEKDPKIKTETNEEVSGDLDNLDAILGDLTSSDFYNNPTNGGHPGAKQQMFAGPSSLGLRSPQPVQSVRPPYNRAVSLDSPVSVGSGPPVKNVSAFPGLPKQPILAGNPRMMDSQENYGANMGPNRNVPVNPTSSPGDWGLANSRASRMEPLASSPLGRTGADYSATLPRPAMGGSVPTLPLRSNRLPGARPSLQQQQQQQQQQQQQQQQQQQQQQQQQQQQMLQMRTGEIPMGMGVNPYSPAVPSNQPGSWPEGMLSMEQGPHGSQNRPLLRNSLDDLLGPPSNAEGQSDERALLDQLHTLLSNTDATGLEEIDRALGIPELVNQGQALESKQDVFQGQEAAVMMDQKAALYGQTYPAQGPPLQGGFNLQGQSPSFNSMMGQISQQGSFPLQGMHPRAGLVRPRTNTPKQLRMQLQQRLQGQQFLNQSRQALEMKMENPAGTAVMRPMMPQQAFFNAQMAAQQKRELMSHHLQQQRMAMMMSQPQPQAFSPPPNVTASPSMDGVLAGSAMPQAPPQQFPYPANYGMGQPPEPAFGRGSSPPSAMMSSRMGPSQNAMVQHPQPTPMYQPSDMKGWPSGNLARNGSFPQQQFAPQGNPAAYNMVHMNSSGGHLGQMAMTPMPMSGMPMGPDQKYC
NALP1 inh – blocks the NALP1 inflammasome reconstituted in yeast; S. cerevisiae NALP1/ASC/caspase-1 growth, X-gal OD620, 72 h; inhibition, % at 10 µM; 280,000 tested, 0.61% active; AID 2071; in the data active = inhibition mostly above about 24%, no sharp cut-off; inactive = mostly below about 32%
Hsp70 act – transcriptional activators of Hsp70; 200,000 tested, 0.04% active; activation, % at 10 µM; HeLa Hsp70 promoter luciferase reporter, luminescence; scaled: vehicle 0, proteasome-inhibitor control 100%; AID 1203;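 active = activation above the mean across all tested compounds plus 3 SD, cutoff set per campaign, cut at about 5.5% in these data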;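 note: 100% = MG132 at 30 µM as the positive control and 0% = DMSO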
HSF1 inhib – HSF1 inhibition | 300,000 tested, 0.77% active | NIH3T3-HGL HSE-luciferase, MG132-induced, luminescence 8 h; hits give low values | AID 2098 | activity change, negative = inhibition, % at 7.5 µM (by protocol);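 active = more than half of replicate wells show activity change below -50%, luminescence cut by over half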;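 note: luciferase reports HSF-1 transcriptional activity via heat shock element; 0% = median of DMSO wells and -100% = zero luminescence signal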
* marks the source's active call; other numbers are inactive results; / = no result given. An excerpt weighted towards active compounds, which were near 3.8% of everything screened.

SMILES | HSF-1 act | HSP90 inh | p-CIP stab down | NALP1 inh | Hsp70 act | HSF1 inhib
Cc1ccc(S(=O)(=O)Nc2cccnc2)c(C)c1C | -87 | 2 | -7 | -28 | / | -83*
O=C(CSc1nnc(COc2ccc(Cl)cc2)o1)NC1CC2CCC1C2 (stereo not drawn) | 33 | 3 | -5 | 5 | / | 13
COc1ccc(OC)c(CCNC(=O)c2ccccc2NC(=O)C2=C(C)OCCS2)c1 | 12 | 2 | -20 | 12 | / | 5
O=[N+]([O-])c1ccc(Nc2ccc(F)cc2)cc1 | -84 | 1 | -3 | 10 | / | -81*
COc1ccc(N/C=C2\CCc3ccccc3C2=O)cc1 | 4 | 42* | -14 | 4 | 0 | -2
COc1ccccc1OCCSc1nnnn1-c1ccc(C)cc1 | 32 | / | -8 | -6 | / | 9
CCOC(=O)c1c(NC(=S)Nc2ccccc2)sc2c1CCN(CC)C2 | -5 | 2 | -13 | 6 | -1 | -3
N#Cc1cc(Cl)c(N2CCOCC2)cc1C#N | 0 | 9 | 10 | 33 | 0 | 0
CSCc1c(C(=O)NCCc2ccccn2)oc2ccccc12 | 14 | -2 | 6 | 9 | / | -5
O=C(/C=C/c1ccco1)Nc1ccc(C(=O)N2CCOCC2)cc1 | -6 | -4 | -2 | 23 | 0 | -1
COc1ccc(NC(=S)Nc2ccc(F)cc2)c(OC)c1 | -61 | 1 | / | / | 0 | -52*
O=C(CCNS(=O)(=O)c1ccc(Cl)cc1)NCc1cccs1 | 1 | 2 | -10 | 6 | 0 | -5
O=C(Nc1nccs1)c1ccc(COc2ccc(Cl)cc2)o1 | 56* | -6 | 10 | 22 | 0 | 37
COC(C[C@H](O)[C@@H](C)[C@H](O)COCc1ccccc1)OC | / | / | 3 | / | / | /
Cn1cc([N+](=O)[O-])c(C(=O)Nc2ccc(-c3nc4ccccc4[nH]3)cc2)n1 | 408* | 3 | -1 | 5 | 0 | 332
COCCCN1C(=O)c2ccc(C(=O)Nc3cccc(OC)c3)cc2C1=O | 33 | -4 | -17 | -21 | 0 | 7
CCN(CC)S(=O)(=O)c1ccc(/C=C/C(=O)O)cc1 | -4 | 0 | 0 | -14 | 0 | 0
O=C(CSc1nc2ccc(NC(=O)CSc3nnnn3-c3ccccc3)cc2s1)Nc1ccccc1 | -3 | 3 | -14 | 17 | 0 | 2
Cc1ccc(N(CC(=O)Nc2cccc(Cl)c2C)S(C)(=O)=O)cc1 | 0 | -1 | -5 | 7 | / | 3
CS(=O)(=O)c1ncc(Cl)c(C(=O)Nc2ccc(N3CCOCC3)cc2)n1 | 100* | 1 | -13 | / | 0 | 46
COc1cccc2cc(C(=O)C3=C(O)C(=O)N(CCN4CCOCC4)C3c3cccc(Cl)c3)oc12 (stereo not drawn) | -9 | -1 | 2 | 6 | / | -4
COc1ccc(S(=O)(=O)N2CCCCCC2)cc1C(=O)N(C)CC(=O)Nc1ccccc1Br | 25 | / | / | / | / | 4
COc1cc2c(cc1OC)C(COc1ccc([N+](=O)[O-])cc1)NCC2 (stereo not drawn) | 4 | -2 | 0 | 12 | / | -1
Cc1ccc(-c2nc(NC(=O)c3nn(C)cc3[N+](=O)[O-])sc2C)cc1 | 28 | 5 | -3 | 12 | 1 | 8
CCOc1ccccc1N1CCN(CC(=O)NC(C)c2ccccc2)CC1 (stereo not drawn) | -67 | -4 | 5 | -4 | / | -61*
SMILES | HSF-1 act | HSP90 inh | p-CIP stab down | NALP1 inh | Hsp70 act | HSF1 inhib
O=C(COc1ccc(Cl)cc1)N1CCCC1 | -73 | -2 | 8 | 12 | 0 | -71*
Clc1ccc(-c2cn3c(n2)-c2ccccc2C3)cc1Cl | 53* | 2 | 3 | 27 | 0 | 18
CCOC(=O)/C=C/C(=O)OCC(=O)Nc1ccc(Cl)cc1Cl | 23 | 0 | 14 | 28* | 0 | 11
CCC(=O)N1c2ccc(S(=O)(=O)N3CCN(C)CC3)cc2CC1C (stereo not drawn) | -15 | 2 | -2 | 34* | / | 1
O=[N+]([O-])c1ccc(-c2nc3ccc([N+](=O)[O-])cc3[nH]2)cc1 | 55* | -1 | -25 | 3 | 0 | 37
O=C(Nc1ccc2[nH]ccc2c1)c1cccs1 | 58* | 3 | -6 | / | / | 20
CC1CN(C(=O)CCC(=O)N2CCN(c3cccc(C(F)(F)F)c3)CC2)c2ccccc2O1 (stereo not drawn) | -12 | 3 | -9 | 12 | / | -4
O/N=C/c1ccccc1OCc1ccccc1F | 19 | -2 | -9 | 32 | 0 | 11
Cc1ccc(NC(=O)c2c(Cl)n(C)c3ccccc23)cc1 | 72* | 1 | 3 | 15 | 0 | 42
